Structures are written as SMILES. Where “and” joins values, the source holds several entries; their conditions need not be identical. Identical values can stand only once. About 83,000 compounds went through this panel and 20% of them were active in at least one assay; those are over-represented in the sample as a whole.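 Each cell line was grown in a 96-well plate and treated with one concentration of compound for 48 hours. Values below 10 were considered active.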 Calls of active or inactive are those of the source.

The assay deals with MDA-MB-468 breast. Briefly: NCI-60 one-dose screen, 48 h (100 = growth as untreated, 0 = no growth, -100 = all killed). The conditions noted are these: 10 µM unless noted.
For the molecule `COc1ccc(-c2cc(-c3nnc(SCC(=O)Nc4ccc(/C(C)=N\O)cc4)o3)c3ccccc3n2)cc1`, the growth was 106% (inactive).

For the molecule `NS(=O)(=O)c1ccc(Nc2nc(N/N=C/c3ccc(C(F)(F)F)cc3)nc(Nc3ccccc3)n2)cc1`, the growth is 34.3% (inactive).

Turning to `NC(CCc1nc2ccccc2c(=O)[nH]1)C(=O)O` (stereo not given), the growth is 105% (inactive).

`CC1CC(C(C)(C)C)C(=O)C(C(C)(C)C)C1` (stereo not given): the growth is 99.8% (inactive).

Take `IP(CCCCCCCCCCSc1n(Cc2ccc3ccccc3c2)c(-c2ccccc2)c(-c2ccccc2)[n+]1Cc1ccc2ccccc2c1)(c1ccccc1)(c1ccccc1)c1ccccc1`: the growth is -75.3% (active).

On to `COc1ccc(/C=C2/CCc3cc4ccc(OC)cc4[o+]c32)c(O)c1`, for which the growth is 97.1% (inactive).

Consider `CNC(=O)c1cccc2cc(Oc3ccnc4cc(OCC5(N)CC5)c(OC)cc34)ccc12`, for which the growth is 74.6% (inactive).

With `COc1ccc(NC(=O)COc2ccccc2)c(C(N)=O)c1`, the growth was 16.6% (inactive).

With `COC(=O)CCc1n(Cc2ccc3ccccc3c2)c2ccccc2[n+]1Cc1ccc2ccccc2c1`, the growth was -15% (active).

`Cc1[nH]c(/C=C/C(=O)c2ccc(C(F)(F)F)c(F)c2)c(C)c1C(=O)NCC(C)C`: the growth was 93.6% (inactive).

`COC(=O)c1ccc(NC(=O)CSc2nc(-c3ccc(F)cc3)nc3ccccc23)cc1`: the growth was 80.1% (inactive).

With `Nc1nc(Nc2ccccc2SSc2ccccc2Nc2nc(N)nc(C(Cl)(Cl)Cl)n2)nc(C(Cl)(Cl)Cl)n1`, the growth is 86.6% (inactive).

`CC(NCCC(c1ccccc1)c1ccccc1)c1ccccc1` (stereo not given): the growth is 49% (inactive).

Consider `C=C1CC2(OC1=O)C(=O)Nc1ccccc12` (stereo not given), for which the growth was -11.5% (active).

`COCCNC(C(=O)c1ccccc1)c1ccccc1` (stereo not given): the growth was 90.8% (inactive).

`COc1nc2ccccc2s1`: the growth is 113% (inactive).

For `C=CCN(CC=C)C(=O)[C@H](CC)[C@@H]1CC[C@@H](C)[C@@H]([C@H](C)[C@@H](O)[C@@H](C)C(=O)[C@H](CC)C2O[C@]3(C=C[C@@H](O)[C@]4(CC[C@@](C)([C@H]5CC[C@](O)(CC)[C@H](C)O5)O4)O3)[C@H](C)C[C@@H]2C)O1` (stereo not given in full), the growth is -19.1% (active).

Take `O=C(CN1C(=O)S/C(=C\c2ccccc2)C1=O)Nc1ncc(Cc2ccccc2Cl)s1`: the growth was 115% (inactive).

`O=C(S)CNC(=O)c1ccccc1`: the growth is 95.7% (inactive).

In the case of `COc1ccc(-c2cc(-c3cccc(NS(C)(=O)=O)c3)nc(N)c2C#N)cc1`, the growth is 0.11% (active).

For `COc1cc(-c2nc(C(=O)NCC(=O)O)nn2-c2ccc(Cl)cc2)cc(OC)c1OC`, the growth was 113% (inactive).

As to `N#Cc1ccc(O)c(C2=NCC(c3ccc(-c4ccccc4)cc3)O2)c1` (stereo not given), the growth was 26.9% (inactive).

In the case of `COC(=O)c1ccc2c(c1)nc(-c1ccc(O)c(OC)c1)n2-c1cc(C(C)(C)C)[nH]n1`, the growth was 104% (inactive).

Turning to `N#Cc1nc(-c2ccccc2)oc1S(=O)(=O)NCC(c1ccc(Cl)cc1)N1CCCCC1` (stereo not given), the growth is 41.4% (inactive).

As for `Cc1cc2ccccc2cn1`, the growth is 96.6% (inactive) and 102% (inactive).

In the case of `COc1ccc(Cl)cc1NC(=O)c1c(NC(=O)C(F)(F)C(F)(F)F)sc2c1CCCCC2`, the growth is -16.9% (active).

For the molecule `O=C(CI)OCC(COC(=O)CI)OC(=O)CI`, the growth is 51.6% (inactive).

As to `CNCCNc1nc2ccccc2c2c(=O)c3cccc(C)c3sc12`, the growth is -14.9% (active).

With `Cc1ccc(NC(=O)N[C@@H](Cc2cc(F)cc(F)c2)C(=O)NC2C(=O)N3C[C@H](O)C[C@H]3C(=O)N3CCCC[C@H]3C(=O)N[C@@H](CO)C(=O)N3C[C@H](C)C[C@H]3C(=O)O[C@H]2C)c(F)c1` (stereo not given in full), the growth is -2.72% (active).

As for `Cc1ccc(S(=O)(=O)NC(CCC(=O)Nc2ccc(Cl)cc2)C(=O)Nc2ccc(Cl)cc2)cc1` (stereo not given), the growth was 29% (inactive).

In the case of `CN(C)CCCC1(c2ccc(F)cc2)OCc2cc(-c3ccc(C(F)(F)F)nc3)ccc21` (stereo not given), the growth is 73.3% (inactive).

As for `CCOc1cc2ncc(C#N)c(Nc3ccc(OCc4cccc(F)c4)c(Cl)c3)c2cc1NC(=O)CCCCC1CCSS1` (stereo not given), the growth is 70.4% (inactive).

Take `CC(=O)c1cccc(OC(=O)c2ccccc2)c1`: the growth is 104% (inactive).

As for `CCCCC/C=N/Nc1nc(C)cc(=O)[nH]1`, the growth is 105% (inactive).

As to `C#C[C@@]1(O)[C@@H](CO)O[C@@H](n2cc(Br)c3c(N)ncnc32)[C@@H]1O`, the growth is -45.1% (active).

Turning to `COc1ccc(-c2cn3c(ccc4ccccc43)n2)cc1`, the growth is 108% (inactive).

As for `CNC(=O)c1cc(Oc2ccc(NC(=O)c3[nH]c(SC)nc3-c3ccc(F)cc3)cc2)ccn1`, the growth was 70.9% (inactive).

On to `COc1cccc(-c2cn3c(ccc4ccccc43)n2)c1`, for which the growth was 34.2% (inactive).

For `CN1C(=O)N(C)C2C1NN=c1s/c(=C\c3cccnc3)c(=O)n12` (stereo not given), the growth was 58.1% (inactive).

Turning to `COCCOc1ccc(-c2csc(NC(C)=O)n2)cc1NS(=O)(=O)c1cccc2c(N(C)C)cccc12`, the growth is 90.3% (inactive).

These data come from PubChem BioAssay (NCI).
